Bioassay records deposited in PubChem BioAssay by several laboratories.
GRK2 inh = compounds blocking aptamer binding on GRK2 – biochemical, human GRK2, bead flow cytometry, HTS, primary screen; Beta-adrenergic receptor kinase 1 (Homo sapiens), P25098; FAM-aptamer displacement from GRK2; inhibition of aptamer binding, % at 10 µM; 330,000 tested, 0.59% active;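 active = inhibition of aptamer binding above 40%, roughly 3 SD of noise, on plates passing a quality check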;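 also: median bead fluorescence of bound FAM aptamer so fluorescent compounds give negative values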
Pemphigus Ab inh = inhibitors of pemphigus antibody binding to DSG3, primary screen, biochemical, bead-based, flow cytometry, scFv-GFP | Desmoglein-3 (Homo sapiens), P32926 | AID 588358, 2011 | binding (percent of control), % at 10 µM | 310,000 tested, 0.48% active | DSG3-coupled beads, scFv-anti-DSG3-GFP binding; hits give low values;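 active = binding more than 3 SD below its plate's average and above zero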;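 also: hits lower antibody fragment binding to DSG3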
Target sequence (P32926 whole entry, looked up, the tested form may be a part): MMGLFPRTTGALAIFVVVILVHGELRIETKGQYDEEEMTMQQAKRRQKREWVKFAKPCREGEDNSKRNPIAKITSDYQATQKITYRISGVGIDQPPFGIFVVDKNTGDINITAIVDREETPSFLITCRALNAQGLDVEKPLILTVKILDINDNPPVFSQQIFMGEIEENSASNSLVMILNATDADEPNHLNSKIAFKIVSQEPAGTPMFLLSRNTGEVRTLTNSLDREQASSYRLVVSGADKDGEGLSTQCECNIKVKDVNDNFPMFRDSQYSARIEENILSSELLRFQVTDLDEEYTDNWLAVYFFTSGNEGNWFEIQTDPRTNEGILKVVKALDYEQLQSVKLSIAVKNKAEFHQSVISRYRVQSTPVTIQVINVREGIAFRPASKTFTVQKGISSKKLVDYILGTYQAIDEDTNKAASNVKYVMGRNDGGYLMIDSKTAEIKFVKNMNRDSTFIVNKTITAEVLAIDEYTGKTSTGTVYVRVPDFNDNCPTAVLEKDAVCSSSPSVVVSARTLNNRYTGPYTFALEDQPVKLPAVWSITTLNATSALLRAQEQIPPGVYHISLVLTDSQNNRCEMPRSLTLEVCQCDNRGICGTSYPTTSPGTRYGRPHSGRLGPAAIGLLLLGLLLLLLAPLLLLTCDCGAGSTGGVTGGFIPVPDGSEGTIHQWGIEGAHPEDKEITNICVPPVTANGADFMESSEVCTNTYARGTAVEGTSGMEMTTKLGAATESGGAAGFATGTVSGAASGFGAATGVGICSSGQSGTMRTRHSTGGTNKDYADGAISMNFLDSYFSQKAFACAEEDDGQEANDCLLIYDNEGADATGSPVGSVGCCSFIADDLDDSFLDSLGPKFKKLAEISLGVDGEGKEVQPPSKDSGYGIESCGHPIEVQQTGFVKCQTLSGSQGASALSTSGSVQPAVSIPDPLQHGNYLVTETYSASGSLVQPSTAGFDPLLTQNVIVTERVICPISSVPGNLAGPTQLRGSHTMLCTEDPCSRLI
VLA-4 inh = inhibition in human VLA-4 binding assay, primary screen, VLA-4 allosteric modulator project, MLPCN library, flow cytometry, VLA-4 expressing cells; Integrin alpha-4 (Homo sapiens), P13612; ligand binding flow cytometry; inhibition, % (about 7 µM as worked out from the volumes in the protocol); 330,000 tested, 0.2% active; AID 2557, 2010; in the data active = inhibition above about 50%
PREPL inhibitor = PREPL enzyme inhibitors, primary screen, biochemical, fluorescence polarization | recombinant PREPL, fluorescence polarization activity-based probe | inhibition, % at 5.96 µM | 320,000 tested, 0.68% active | AID 2751, 2010; in the data active = inhibition above about 43%
GASC-1 inh = inhibitors of GASC-1 histone demethylase, primary screen, biochemical, fluorescence, DELFIA europium | GST-JMJD2C(1-420) H3K9me3 demethylation | inhibition, % at 2.35 µM | 330,000 tested, 0.069% active;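 active = more than half of a compound's replicate wells show inhibition beyond 50%, single wells judged on their own value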;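 also: signal counts dimethyl H3K9 product captured on neutravidin plate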
GRK2 CP1 = GRK2 aptamer-displacing inhibitors, retest, confirmation, biochemical, cherry pick 1, bead flow cytometry. shares compounds with GRK2 inh. bead-bound GRK2, FAM-aptamer displacement. aptamer displacement, % at 10 µM. 2,000 tested, 4% active. AID 504451, 2011;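 active = aptamer displacement above 40%, near three times the noise of non-fluorescent compounds, on plates passing quality checks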;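 also: negative values mostly reflect intrinsic compound fluorescence rather than true enhancement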
FAM quench CP1 = counter-screen for GRK2 aptamer inhibitors: fluorescent aptamer quenchers. shares compounds with GRK2 inh. 2,000 tested, under 10 active. AID 504580. Carboxyfluorescein RNA aptamer on beads, flow cytometry quenching; hits give low values. fluorescence response (% of DMSO), % at 10 µM;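 active = compounds that quench the bead-bound fluorescent RNA probe, cutting fluorescence to under half of the solvent control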;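 also: counterscreen run without GRK2 so only probe quenching by compound is measured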
A number is an active result; - = inactive; . = not tested or not shown; ! = not active in a repeat. Sampled rows, rich in hits. Any-hit rate of the full collection: about 1.6%.

SMILES	GRK2 inh	Pemphigus Ab inh	VLA-4 inh	PREPL inhibitor	GASC-1 inh	GRK2 CP1	FAM quench CP1
CC[C@@]1(C(=O)OC)N[C@H](CN(C)S(=O)(=O)c2ccccc2)[C@@H]2C(=O)N(Cc3ccccc3)C(=O)[C@@H]21	-	-	-	-	-	.	.
O=C(Nc1ccccc1)Nc1cccc2ccccc12	-	-	-	-	-	.	.
Cc1ccc2[nH]c3c(=O)n(Cc4ccncc4)cnc3c2c1	-	-	-	-	-	.	.
CC(NC(=O)COC(=O)Cc1ccc(-c2ccccc2)cc1)c1ccccc1 (stereo not drawn)	-	-	-	-	-	-	22
COC(=O)c1ccc(/C=C2\Oc3ccccc3NC2=O)cc1	-	-	-	-	-	.	.
COc1ccc(N2CCc3c(C)nc4c(OC)cccc4c32)cc1	-	-	-	-	-	.	.
COc1ccc(-c2nc3ccccc3c(=O)n2CC(C)C)cc1	98	-	-	-	-	-	-
O=C(O)c1oc2ccc(Br)cc2c1-n1cccc1	-	.	-	-	-	.	.
Cc1ccc(/C=N/NC(=O)CNC(=O)c2ccc(C)c([N+](=O)[O-])c2)o1	-	-	-	-	-	.	.
Nc1ccc2sc(N)nc2c1	-	-	-	-	-	.	.
CC(=O)N1N=C(c2ccc(NS(=O)(=O)c3ccccc3)cc2)CC1c1ccco1 (stereo not drawn)	-	-	-	-	-	.	.
O=C(COc1ccc(C2SCCS2)cc1)NNC(=O)C(Cl)Cl	46	-	-	-	-	-	-
CCC(C)(C)NC(=O)C(c1ccccc1)N(C(=O)c1csnn1)C1CC1 (stereo not drawn)	60.0	-	-	-	-	-	-
COc1ccc2c(c1OC)C(=O)NC(C)=C(C(=O)OC(C)(C)C)C2O (stereo not drawn)	-	-	-	-	-	.	.
CCCc1ccc(S(=O)(=O)N2CCN(C(C)C(=O)NCc3ccc(OC)cc3)CC2)cc1 (stereo not drawn)	-	-	-	-	-	.	.
COc1ccc(C)cc1N1CC(C(=O)Nc2ccccc2N2CCCCC2)CC1=O (stereo not drawn)	78	-	-	-	-	-	-
O=C(CCCCCN1C(=O)[C@@H]2Cc3ccccc3CN2C1=O)Nc1cccc(F)c1	-	-	-	-	-	-	-
Cc1cc(C)cc(NC(=O)CN2CCN(C(=O)C3CCCO3)CC2)c1 (stereo not drawn)	-	-	-	-	-	.	.
COc1ccc(Cc2c(O)nc(SC)n(C(C)=O)c2=O)cc1	100	-	-	-	-	-	-
O=C(CSc1nncs1)N1CCN(C(=O)c2ccco2)CC1	81.0	-	-	-	-	-	-
C[C@]12CC[C@@H]3c4ccc(OS(=O)(=O)O)cc4CC[C@H]3[C@@H]1CCC2=O	-	-	-	-	-	.	.
c1ccc(CN(CC2=NCCN2)c2ccccc2)cc1	-	14.4!	-	-	-	-	-
CCN(CC)C(=O)Cn1ncc2c1-c1ccccc1OC2	-	-	-	-	-	.	.
CC(=O)N1CCN(c2ccc(NCc3ccccc3)cc2)CC1	-	-	-	-	-	.	.
CCN(CC)CCOC(=O)c1ccc(N/C=C(/C#N)c2nc(-c3cc4ccccc4oc3=O)cs2)cc1	100	-	-	.	-	97	38
SMILES	GRK2 inh	Pemphigus Ab inh	VLA-4 inh	PREPL inhibitor	GASC-1 inh	GRK2 CP1	FAM quench CP1
CCOC(=O)c1cc(C)n(-c2ccccc2)c1C	-	-	-	-	-	.	.
Cc1c(-c2csc(N)n2)cnn1C	-	.	-	-	-	.	.
COCCn1c(SCC(=O)Nc2ccc(F)cc2)nc2c([nH]c3ccccc32)c1=O	-	-	-	-	-	.	.
Cc1nn(C)c(C)c1S(=O)(=O)N(CC(=O)N1CCc2ccccc21)c1ccc(C(C)C)cc1	-	-	-	-	-	.	.
CC(C)Cc1cc(C(=O)Nc2ccc(F)cc2F)no1	-	-	-	-	-	.	.
COc1ccc2nc(Nc3nc(CSc4nnnn4-c4ccccc4)cc(=O)[nH]3)nc(C)c2c1	46.0	-	-	-	-	-	-
CC(NC(=O)c1cccc(S(=O)(=O)N2CCN(C)CC2)c1)c1ccc(Cl)cc1Cl (stereo not drawn)	75	-	-	-	-	-	-
Cc1ccccc1-c1nc(CN(C)C(C)c2ccon2)c(C)o1 (stereo not drawn)	-	-	-	-	-	.	.
Cc1c(Br)c(O)c(Br)c(O)c1/C=N/n1c(-c2ccccc2)n[nH]c1=S	46.0	-	-	-	-	-	-
COc1cc(OC)cc(C(=O)N[C@H](C(=O)OCC(=O)N2CCc3ccccc32)C(C)C)c1	-	-	-	-	-	.	.
C=C(C)CSc1nc2sc3c(c2c(=O)n1-c1ccc(C)cc1)CCN(C)C3	.	-	.	.	-	-	-
O=C(COC(=O)/C=C/c1cccc(F)c1)Nc1ncccn1	45.0	82.7	-	-	-	-	-
Cc1cc(C)c2cc(C(=O)Nc3ccccc3)[nH]c2c1	-	-	-	-	-	.	.
CSc1ncc(S(=O)(=O)c2ccccc2)c(=O)[nH]1	-	-	-	-	-	.	.
Nc1nn(-c2ccccc2)c2ccc([N+](=O)[O-])cc12	75	-	-	-	-	-	-
Cc1ccc(S(=O)(=O)NC(CC(=O)O)c2ccco2)cc1 (stereo not drawn)	-	-	-	-	-	.	.
COc1ccc(CC(=O)Nc2nnc(C)s2)cc1	-	-	-	-	-	.	.
c1ccc(-c2nc3ccccc3[nH]2)cc1	-	-	-	-	-	.	.
Cc1cc([N+](=O)[O-])cnc1N1CCOCC1	88	-	-	-	-	-	-
CCn1c(=O)c(C)nn2c3ccccc3nc12	-	.	-	-	-	.	.
CCC(=O)N1CC2(CC(c3cccc(NC(=O)COc4ccc(Cl)cc4)c3)=NO2)C[C@@H]1C(N)=O (stereo partly drawn)	.	.	.	.	-	.	.
O=C(CSc1nnc(-c2ccccc2Cl)o1)N1CCOCC1	-	-	-	-	-	.	.
